A selection: hits, their analogues and other compounds. The true share with any hit is near 5.8%.
PINK1 expr mod: A Quantitative High throughput Screen to Identify Chemical Modulators of PINK1 Expression | PINK1 immunofluorescence, high-content cytometry, 24 h | Potency, µM (doses to about 76.6 µM), without a hit: top-dose activation (PINK1 increase), usual class: activators | 410,000 compounds, 0.2% hits; active means well fitted activation curve with a large enough effect; inconclusive means small, poorly fitted or top-dose-only effect; cell line not stated here; further: % of control where 0% means no effect; nearly all actives have a fitted effect of over 65% in size
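A stable cell line was treated with compounds at 5 concentrations for 24 hours, with CCCP as control. PINK1 levels and mitochondrial localization were measured by immunofluorescence with mitochondrial, cell and nuclear markers after fixation, read by laser-scanning cytometry.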
KB-V1 MDR tox: qHTS assay for MDR1-selective chemotherapeutics: Primary screen using the drug-selected MDR subline cells KB-V1 | KB-V1 MDR cells viability, CellTiter-Glo, 72 h | Potency, µM (titrated, usually from 46.1 µM), hits mostly cytotoxic | 400,000 compounds, 3.4% hits; further: on the % scale 0 is the no-effect control and ±100 the full control effect; nearly all actives have a fitted effect of over 60% in size
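Cells of the MDR subline KB-V1 are plated, dosed with compound at multiple concentrations, and incubated 72 h at 37 degrees C; CellTiter-Glo is then added and luminescence read after 10 min.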
KB-3-1 tox: qHTS assay for MDR1-selective chemotherapeutics: Primary screen using the parental adenocarcinoma cell KB-3-1; KB-3-1 viability, CellTiter-Glo ATP luminescence, 72 h; Potency, µM (top dose mostly 46.1 µM), usual class: cytotoxic; 400,000 compounds, 1.4% hits; AID 1347075, 2019; further: on the % scale 0 is the no-effect control and ±100 the full control effect; nearly all actives have a fitted effect of over 60% in size
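Cytotoxicity measured as CellTiter-Glo luminescence after 72 h at 37 C. Compound titrations were pinned onto drug-naive KB-3-1 parental adenocarcinoma cells grown in DMEM with 10% FBS, and normalized data fitted to concentration-response curves.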
ALOX12 inh: Primary qHTS assay for inhibitors of human arachidonate 12S-lipoxygenase (ALOX12): Round 2 | Polyunsaturated fatty acid lipoxygenase ALOX12 (Homo sapiens), P18054 | purified 12hLO, xylenol orange hydroperoxide absorbance | Potency, µM (top dose mostly 108 µM), without a hit: at the top dose activity change, negative = inhibition, most hits filed as inhibitors | AID 1671190, 2021 | 580,000 compounds, 1.1% hits; further: on the % scale 0 is the no-effect control and ±100 the full control effect
Target sequence (P18054 whole entry, looked up): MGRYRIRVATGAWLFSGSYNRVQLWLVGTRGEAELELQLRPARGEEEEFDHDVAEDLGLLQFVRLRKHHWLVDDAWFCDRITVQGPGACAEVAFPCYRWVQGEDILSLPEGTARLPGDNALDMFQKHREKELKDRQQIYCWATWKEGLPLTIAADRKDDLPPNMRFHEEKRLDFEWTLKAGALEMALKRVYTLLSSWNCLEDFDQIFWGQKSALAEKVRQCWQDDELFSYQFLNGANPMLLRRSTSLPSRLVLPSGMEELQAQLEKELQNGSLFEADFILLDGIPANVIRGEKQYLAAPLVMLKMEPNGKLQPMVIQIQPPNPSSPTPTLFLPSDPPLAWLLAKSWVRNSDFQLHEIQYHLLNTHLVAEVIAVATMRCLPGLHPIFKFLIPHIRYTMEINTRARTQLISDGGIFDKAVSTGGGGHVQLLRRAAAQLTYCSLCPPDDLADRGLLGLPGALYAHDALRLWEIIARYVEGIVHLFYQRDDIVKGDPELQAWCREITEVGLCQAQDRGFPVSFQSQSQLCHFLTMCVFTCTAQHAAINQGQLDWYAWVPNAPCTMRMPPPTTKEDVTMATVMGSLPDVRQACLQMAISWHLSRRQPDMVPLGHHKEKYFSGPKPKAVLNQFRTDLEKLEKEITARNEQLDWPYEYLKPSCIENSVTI
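Hydroperoxide product was detected by ferrous iron/xylenol orange as the 573 to 405 nm absorbance ratio. Arachidonic acid at 40 uM (final) was turned over for 30 min at room temperature by 150 nM human 12hLO, pH 7.0 Hepes buffer, after 15 min compound preincubation.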
SW480 rerep: A quantitative high throughput screen for small molecules that induce DNA re-replication in SW480 colon adenocarcinoma cells; 340,000 compounds, 1.8% hits; Potency, µM (doses to about 46.1 µM), inactives show at the top dose re-replication activation, most hits filed as activators; SW480 DNA re-replication, Hoechst DNA content imaging, 48 h; further: % of control where 0% means no effect; nearly all actives have a fitted effect of over 55% in size
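250 cells/well; 23 nL cpd via pin tool; 48 hr, 37 C, 5% CO2; Hoechst 40 min; imager read of total nuclear intensity, ex 405/em 500-530 nm.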
MCF10A rerep: A quantitative high throughput screen for small molecules that induce DNA re-replication in MCF 10a normal breast cells; 350,000 compounds, 2.9% hits; Potency, µM (doses to about 46.1 µM), without a hit: at the highest dose activity, positive = re-replication, most hits filed as activators; AID 624296, 2012; MCF 10A DNA re-replication, Hoechst nuclear intensity, 48 h; further: % of control where 0% means no effect; nearly all actives have a fitted effect of over 50% in size
The depositor's hits bear a star; i = inactive; ? = inconclusive; . = not tested or not shown; ! = not confirmed by another sample; [ ] = remark or other dose. Unless noted, the call rests on the fitted dose curve; in most records, active means well fitted curve in the direction sought with a large enough effect; inconclusive means small, poorly fitted or top-dose-only effect, or another doubt; inactive means no such curve, though single readings can be large; an effect the other way counts as inactive or inconclusive. Potency means the concentration at half of the fitted maximal effect.

SMILES	PINK1 expr mod	KB-V1 MDR tox	KB-3-1 tox	ALOX12 inh	SW480 rerep	MCF10A rerep
Cc1ccc(S(=O)(=O)N2CCCCC2CCNC(=O)C(=O)NCc2cccnc2)cc1 (stereo unspecified)	5%	?	8.2µM*	4%	16µM*	?
CN1CCN(c2ccc(NC(=O)COc3ccc4ccccc4c3)cc2)CC1	14%	?	i	?	?	16µM*
CCOc1ccccc1/C=C(/C#N)C(=O)c1cccc(OC)c1	.	.	.	-46%	.	.
CCn1ncc(C2=NOC(C(=O)NCc3ccccc3)C2)c1C (stereo unspecified)	13µM*	?	1.6µM*	-5%	3.7µM*	4.6µM*
CCN(CC)Cc1ccc2cc(COC(=O)Nc3ccc(C(=O)NO)cc3)ccc2c1	.	.	.	15µM*	.	.
COc1cc2c(cc1OC)C(C)N(C(=O)c1cc(C)on1)CC2 (stereo unspecified)	?	4.6µM*	?	3%	0.73µM*	1.3µM*
Cc1cccc(/C=C(\c2nc3ccccc3[nH]2)S(=O)(=O)c2ccccc2)c1	-2%	18µM*	4.1µM*	-11%	?	5.8µM*
C#Cc1cccc(NC(=O)c2ccc(OCC=C)cc2)c1	.	.	.	-57%	.	.
CCN(c1ccccc1)S(=O)(=O)c1ccc(NC(=O)c2cc(=O)c3ccc(C)cc3o2)cc1	.	.	.	-2%	.	.
CCn1c(=O)cc(SCC(=O)Nc2ccc3c(c2)OCCO3)c2ccccc21	-7%[38.3 µM]	16µM*	i	14%	-3%	23%
Cc1cc(C(=O)CSc2nc3ccccc3o2)c(C)n1C1CC1	3%	?	i	-6%	9%	23µM*
COc1ccc(C(=O)Nn2c(CCC(=O)O)ccc2-c2ccc(Cl)cc2)cc1OC	.	.	.	17%	.	.
COC(=O)c1sc(S(=O)(=O)Nc2ccccc2Br)c(C(=O)OC)c1C	.	.	.	-4%	.	.
CN1CCN(C2Cc3ccccc3Sc3ccc(Cl)cc32)CC1 (stereo unspecified)	-1%	?	i	?	.	?
COCCCNC(=S)N1CCN(c2nc3ccccc3s2)CC1	3%	15µM*	?	1%	0%	3%
COc1cc(OC)c(NC(=O)N2CCN(c3ccc(=O)n(-c4ccc(F)cc4)n3)CC2)cc1Cl	.	.	.	18%	.	.
CCCCCn1c(=O)c2ccccc2n2c(=S)[nH]nc12	-1%	i	i	45µM*	-16%	1%
Cc1ccc2nc(Nc3nc(CSc4nnc(C)s4)cc(=O)[nH]3)nc(C)c2c1	15%	23µM*	?	-9%	?	1%
Cc1ccc(C(=O)c2cnc3ccccc3c2-c2ccccc2)cc1	0%	16µM*	i	-18%	18%	?
CCCCCCCCNC(=O)c1cnccn1	8%	i	i	-3%	?	5%
COc1ccc(NC(=O)CN2CCc3cc(OC)c(OC)cc3C2c2ccccc2)cc1 (stereo unspecified)	.	.	.	14%	.	.
CCOCCCn1c(=N)c(C(=O)NCc2ccccc2)cc2c(=O)n3ccccc3nc21	-1%	i	i	0%	.	.
CCOc1ccc(NC(=O)CN(C)CC(=O)Nc2ccccc2SC)cc1OCC	1%	3.7µM*	i	21%	3%	1%
COc1ccc(C(=O)Nc2cnn(Cc3ccc(Cl)cc3)c2)cc1OC	11%	i	5.8µM*	-17%	-694%	12µM*
COc1ccc(-c2cc(-c3cccnc3)cn3cncc23)cc1	.	.	.	-17%[176 µM]	.	.
CCOC(=O)c1cc(C(C)C)sc1NC(=O)COC(=O)CCS(=O)(=O)c1ccccc1	1%	18µM*	i	-13%	?	16%
O=C(Cn1nc(C(=O)O)c2ccccc2c1=O)Nc1ccc(F)c(F)c1F	.	.	.	-3%	.	.
